Laboratory results: article PMC5540273 (PLoS ONE, 2017)

Each compound was assayed on PRKG1. Details: concentration: 1 μM,replicates: in singlicate; n = 1.
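Also: KINOMEscan kinase panel screen.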

SMILES	%Inh
O=C(Nc1ccccc1)c1cccc(Oc2ccc3nccn3n2)c1	2%
Cc1ccc(CC(=O)N2CCc3cc(-c4cn(C)c5ncnc(N)c45)ccc32)cc1 [GSK2634758]	4%
COC(=O)c1cccc(NC(=O)NC2CCN(c3ccnc(NCc4ccc(F)cc4)n3)CC2)c1 [GSK1379860]	0%
Cc1n[nH]c2cc(Nc3ccnc(Nc4cccc(CN5CCOCC5)c4)n3)ccc12 [GW682569]	0%
CCN1CCN(CCCC(=O)Nc2n[nH]c3nc(-c4ccc(O)cc4)c(Br)cc23)CC1 [SB-731579]	3%
COc1ccc(Nc2nccc(N3CCC(NC(=O)c4cccc(C#N)c4)C3)n2)cc1 (stereo not shown) [GSK1379730]	12%
C[C@@H](Oc1cc(-n2cnc3cc(-c4ccncc4)ccc32)sc1C(N)=O)c1ccccc1Cl [GSK479719]	3%
Cc1nnc(-c2ccc3occ(-c4ccc(S(C)=O)cc4)c3n2)o1 (stereo not shown)	0%
Cn1cc(-c2cccc3c(N)c(C(N)=O)nnc23)cn1	39%
Cl.Nc1n[nH]c2cc(-c3ccccn3)ccc12 [GSK2189892]	0%
COc1cccc(CNC(=O)NC2CCN(c3ccnc(Nc4cc(OC)c(OC)c(OC)c4)n3)C2)c1 (stereo not shown) [GSK1379765]	3%
Cc1ccc(C(=O)Nc2ccc(Oc3ccc4nc(NC(=O)C5CC5)cn4c3)c(F)c2)c(=O)n1-c1ccccc1	5%
Cc1cccc2c(-c3ccncc3)c(-c3ccc(F)cc3)nn12.Cl [GW461487]	9%
